Screening data as filed in PubChem.
LmPK inh = qHTS Assay for Inhibitors of Leishmania Mexicana Pyruvate Kinase (LmPK); hit rate 0.37% among 290,000; purified LmPK, Kinase-Glo ATP luminescence, 1 h; Q27686; Potency, µM (top dose mostly 57.5 µM), actives largely listed as inhibitors
Target sequence (Q27686 whole entry, looked up): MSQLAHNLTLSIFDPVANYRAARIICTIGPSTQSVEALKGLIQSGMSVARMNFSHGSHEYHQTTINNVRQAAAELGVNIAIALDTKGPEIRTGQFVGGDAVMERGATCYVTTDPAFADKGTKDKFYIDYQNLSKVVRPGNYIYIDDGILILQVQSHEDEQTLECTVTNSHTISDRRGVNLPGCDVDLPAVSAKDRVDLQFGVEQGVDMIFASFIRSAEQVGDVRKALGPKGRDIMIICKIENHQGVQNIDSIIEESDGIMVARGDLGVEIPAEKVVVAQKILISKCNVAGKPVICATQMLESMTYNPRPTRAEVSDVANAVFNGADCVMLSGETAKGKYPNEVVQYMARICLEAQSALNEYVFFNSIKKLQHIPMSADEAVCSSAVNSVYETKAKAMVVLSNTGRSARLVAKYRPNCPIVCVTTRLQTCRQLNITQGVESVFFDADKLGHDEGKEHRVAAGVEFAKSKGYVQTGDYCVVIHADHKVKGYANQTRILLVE
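0.1 nM LmPK, 0.5 mM PEP, 0.1 mM ADP; 50 mM imidazole pH 7.2, 7 mM MgCl2, 50 mM KCl; 1 h RT. Kinase-Glo luminescence readout, normalized to no-enzyme (full inhibition) and uninhibited wells.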
Cycloheximide cs = Cycloheximide Counterscreen for Small Molecule Inhibitors of Shiga Toxin. cell reporter, cycloheximide protein synthesis inhibition counterscreen. max response, %. hit rate 12% among 300,000; in the data active means max response mostly above about 13%, no sharp cut-off; inactive means mostly below about 14%; further: read at 38.3 µM for the half of the compounds with a filed dose
Tb PYK inh = qHTS of Trypanosoma Brucei Inhibitors; pyruvate kinase (Trypanosoma brucei), Q57TT1; TbPYK enzyme, Kinase-Glo Plus ATP luminescence, 45 min; Potency, µM (titrated, usually from 76.8 µM), usual class: inhibitors; hit rate 0.12% among 410,000; further: nearly all actives have a fitted effect of over 50% in size
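Glycolytic pyruvate kinase of T. brucei was incubated with substrate, test compound and 130 uM ADP for 45 minutes at room temperature. Luminescent Kinase-Glo Plus signal was measured after 10 minutes.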
SARS PLP yeast = qHTS of Yeast-based Assay for SARS-CoV PLP; S. cerevisiae expressing SARS-CoV PLpro, growth rescue; hit rate 0.19% among 330,000; Potency, µM (top dose mostly 32.9 µM), usual class: activators; calls by dose curve; further: nearly all actives have a fitted effect of over 55% in size
NS1 function inh = qHTS Assay for Inhibitors of Influenza NS1 Protein Function; Potency, µM (series often up to 46.1 µM); hit rate 0.4% among 270,000; calls by dose curve; further: actives are rising curves; nearly all actives have a fitted effect of over 50% in size
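Read-out: OD600 growth recovery of NS1-expressing budding yeast. Cells grown overnight at 30C in -URA glucose medium, washed, resuspended and diluted 1:100 in 2% galactose assay medium, pH 6.0. Same strain lacking NS1 served as positive control.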
Shiga inhibitor = A qHTS for Small Molecule Inhibitors of Shiga Toxin; inhibition, % at 38.7 µM; Vero cells, Shiga toxin protein synthesis inhibition reporter; hit rate 9.2% among 290,000; in the data active means inhibition mostly above about 28%, no sharp cut-off; inactive means mostly below about 43%
Of the large screens only hits and unclear results are named; the others gave an inactive call. Only a selection was taken, and hits are over-represented in it overall. Unless noted, the call rests on the fitted dose curve; in most records, active means well fitted curve in the direction sought with a large enough effect; inconclusive means small, poorly fitted or top-dose-only effect, or another doubt; inactive means no such curve, though single readings can be large; an effect the other way counts as inactive or inconclusive.

CC(C)(C)c1ccc(OCc2ccc(C(=O)N/N=C3\CC4CC=CC34)cc2)cc1 (centres undefined)	Cycloheximide cs 17
Cc1ccn2c(Cc3ccccc3)c(-c3ccccc3)nc2c1	none (no result: LmPK inh, Cycloheximide cs, SARS PLP yeast, NS1 function inh, Shiga inhibitor)
C/C(=N\NS(=O)(=O)c1ccc(C)cc1)c1ccc(C)o1	none
COc1ccc(/C=N/NC(=O)c2ccoc2C)cc1OC	Cycloheximide cs 42.6, Shiga inhibitor 115.2
CCOC(=O)C1CCCN(S(=O)(=O)c2ccc(N3CCCCS3(=O)=O)cc2)C1 (centres undefined)	none (no result: LmPK inh, Cycloheximide cs, SARS PLP yeast, NS1 function inh, Shiga inhibitor)
CS(=O)(=O)c1ccc2nc(NC(=O)CN3C(=O)C4CC=CCC4C3=O)sc2c1 (centres undefined)	none (no result: NS1 function inh)
O=C(NCc1ccco1)c1cc2ccccc2o1	none
Cc1ccccc1Cn1cc(NC(=O)c2nn(C)cc2Cl)cn1	Shiga inhibitor 28
O=C(COc1cccc2c1CCNC2=O)Nc1ccc(Cl)cc1	none (no result: LmPK inh, Cycloheximide cs, NS1 function inh, Shiga inhibitor)
Cc1cc(C(=O)CSc2nncs2)c(C)n1Cc1ccco1	Cycloheximide cs 38, Shiga inhibitor 109 (no result: NS1 function inh)
Cc1cccc(-c2nc(CS(=O)CC(=O)NC3CCCCC3)c(C)o2)c1 (centres undefined)	NS1 function inh inconclusive
COC(=O)c1ccc(NC(=O)c2cn(-c3cccc(C)n3)cn2)cc1	none
COc1ccccc1Nc1nc(N)nc(CSC(=S)N2CCCCC2)n1	Cycloheximide cs 31, Shiga inhibitor 59
CN1CCN(c2ccc(NC(=O)c3ccc(Cl)cc3Cl)cc2)CC1	Cycloheximide cs 15 (no result: Shiga inhibitor)
CC(C)NC(=S)N/N=C/c1ccc(C(C)(C)C)cc1	Cycloheximide cs 21
CS(=O)(=O)N1N=C(c2ccccc2)CC1c1cccs1 (centres undefined)	none
COc1cccc(/C=C/c2nc3ccccc3c(=O)n2-c2ccc(C)c(C)c2)c1OC	none (no result: LmPK inh, Cycloheximide cs, SARS PLP yeast, NS1 function inh, Shiga inhibitor)
O=C(CSc1nnc(-c2ccccc2)n1Cc1ccco1)Nc1ccc2c(c1)OCCO2	Shiga inhibitor 48
O=C(NC(=S)NCc1ccc(-c2nc3ccccc3s2)cc1)c1ccco1	Cycloheximide cs 30, Shiga inhibitor 64
COc1cccc(C(=O)CSc2nnnn2C2CCCCC2)c1	Cycloheximide cs 28, Shiga inhibitor 59
C=CCSc1n[nH]c(-c2ccc(OCCCC)cc2)n1	Cycloheximide cs 41, Shiga inhibitor 17
O=C(O)c1ccccc1C(=O)N1CCN(Cc2ccc3c(c2)OCO3)CC1	none
NC(=O)C1CC2(NC(=O)NC2=O)c2cc(F)ccc2O1 (centres undefined)	none (no result: LmPK inh, Cycloheximide cs, SARS PLP yeast, NS1 function inh, Shiga inhibitor)
CC(=O)Nc1ccc(S(=O)(=O)N(C)CC(=O)OC(C)C(=O)NC2CCCCC2)cc1 (centres undefined)	none (no result: LmPK inh, Cycloheximide cs, NS1 function inh, Shiga inhibitor)
CCOc1cc(S(=O)(=O)NC2CCCCCC2)ccc1F	Shiga inhibitor 41
C/C(CC(=O)Nc1c(Cl)cccc1C(F)(F)F)=N\NC(=O)c1cnccn1	none (no result: LmPK inh, Cycloheximide cs, SARS PLP yeast, NS1 function inh, Shiga inhibitor)
CCc1cc2c(=O)c(-c3nc(C)cs3)coc2cc1O	Cycloheximide cs 34, Shiga inhibitor 38
CC(=O)NCc1ccc(S(=O)(=O)N2CCCN(C)CC2)cc1	none
Cc1ccc2oc(=O)c3cc(C(=O)N(Cc4ccccc4)C(C)C)sc3c2c1	none (no result: LmPK inh, Cycloheximide cs, SARS PLP yeast, NS1 function inh, Shiga inhibitor)
COC(=O)c1sc(NC(=O)COc2ccccc2OC)nc1C	none
Cn1c(=O)c2ncn(CC(=O)Nc3cccc(-c4nc5ccccc5s4)c3)c2n(C)c1=O	Cycloheximide cs 53, Tb PYK inh inconclusive, Shiga inhibitor 118
Cc1ccc(-c2csc3nc(SCC(=O)Nc4ccc(Cl)c(C(=O)O)c4)[nH]c(=O)c23)cc1	none
CCC(=O)N1CCN(c2ccc(NC(=O)c3ccco3)cc2)CC1	Cycloheximide cs 28, Shiga inhibitor 31
CC(C)OCCCN1C(=O)c2[nH]nc(-c3ccccc3O)c2C1c1ccccc1F (centres undefined)	none (no result: LmPK inh, Cycloheximide cs, SARS PLP yeast, NS1 function inh, Shiga inhibitor)
COc1ccc(-n2nc(C(=O)NCC(=O)N3CCN(C)CC3)c3ccccc3c2=O)cc1OC	none
C/C(=N\NC(=O)COc1ccc(C(C)(C)C)cc1)c1cc2ccccc2o1	Cycloheximide cs 24, Shiga inhibitor 38
Cc1ccc(OCC(=O)Nc2c(Cl)ccc3nsnc23)cc1C	none (no result: LmPK inh, Cycloheximide cs, SARS PLP yeast, NS1 function inh, Shiga inhibitor)
COc1ccc(C(=O)Nc2c(C(=O)c3ccccc3)oc3ccccc23)cc1	none (no result: LmPK inh, Cycloheximide cs, SARS PLP yeast, NS1 function inh, Shiga inhibitor)
COc1ccc(-n2ncc3c2CC(C)(C)CC3NC(=O)c2ccoc2C)cc1 (centres undefined)	Cycloheximide cs 17 (no result: SARS PLP yeast)
O=C(/C=C/Nc1ccc([N+](=O)[O-])cc1Br)c1cccc2ccccc12	Cycloheximide cs 20.0
C=C(C)C1CC=C(C)/C(=N/NC(=O)COc2cccc(C)c2)C1 (centres undefined)	Shiga inhibitor 41
O=C(N/N=C/c1ccc(Cl)cc1Cl)c1ccncc1	Cycloheximide cs 24, Shiga inhibitor 45
N#C/C(=C/c1ccc2c(c1)OCO2)C(=O)Nc1ccc(O)cc1	Cycloheximide cs 49.5
NC(=O)c1ccc(NC(=O)Cc2csc(-c3ccccc3)n2)cc1	none
O=c1[nH][nH]c(C(F)(F)F)c1C=Nc1ccccc1Cl	none
O=C1NC[C@@H](CCCCN2C[C@H](Cc3ccccc3)N(CCC3CCCCC3)C(=O)C2=O)N(CC2CCCCC2)C1=O	none (no result: LmPK inh, Cycloheximide cs, SARS PLP yeast, NS1 function inh, Shiga inhibitor)
COc1cccc(-c2nnc(NC(=O)c3cccc(F)c3)o2)c1	none
CCC(Sc1nnc(C)n2c1cc1sccc12)C(=O)Nc1ccccc1F (centres undefined)	none (no result: LmPK inh, Cycloheximide cs, SARS PLP yeast, NS1 function inh, Shiga inhibitor)
COc1ccc(NC(=O)c2cnc3sccn3c2=O)cc1	Cycloheximide cs 27, Shiga inhibitor 43
O=C(/C=C/c1cccs1)NCc1ccccc1	Cycloheximide cs 35
N#CCCN1CCN(C2=NC(=O)C(=C3CCCCC3)S2)CC1	Cycloheximide cs 35
CC1(C)Cc2nc3sc(C(N)=O)c(N)c3cc2CO1	Cycloheximide cs 30.8
Clc1ccc(Cc2noc(-c3cccs3)n2)cc1	Cycloheximide cs 53, Shiga inhibitor 93
COc1cc(CN2CCCCC2)ccc1OCc1ccccc1	Cycloheximide cs 32, Shiga inhibitor 56
Cc1cccc(NC(=S)N/C(=N/S(=O)(=O)c2ccccc2)c2ccccc2)c1	Cycloheximide cs 44, Shiga inhibitor 18
CNC(=O)C1CC(=O)N(c2ccc(OCC(=O)Nc3ccc(OC)cc3)cc2)C1 (centres undefined)	none (no result: LmPK inh, Cycloheximide cs, NS1 function inh, Shiga inhibitor)
Cc1ccc(CSc2nnc(SCC(=O)N/N=C/c3c(C)nn(-c4ccccc4)c3C)s2)cc1	Cycloheximide cs 76, NS1 function inh inconclusive, Shiga inhibitor 120
Cc1cc(NC(=O)/C=C/c2ccc(Cl)cc2)no1	Cycloheximide cs 23.4, Shiga inhibitor 72.7
Cc1cc(C(=O)Nc2ccc(C#N)cc2)on1	none
